# PubChem BioAssay AID504566 (NMMLSC, 2011)
# Potency and affinity values are given separately. Active and inactive are the calls of the source.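 The calls were made as follows: active = combined score above 52, rewarding potency beyond a set limit and curve height beyond a set limit; inactive = the rest.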
# Target: Broad substrate specificity ATP-binding cassette transporter ABCG2 (Homo sapiens) (UniProt Q9UNQ0)
# Assay: ABCG2 efflux pump inhibitor potency, dose response, Ig-MXP3 cells, JC-1, flow cytometry, set 2 (AID 504566)
# Conditions: JC-1 efflux; series mostly up to 50 µM
# Sequence of Broad substrate specificity ATP-binding cassette transporter ABCG2 (Homo sapiens) (Q9UNQ0 whole entry, looked up): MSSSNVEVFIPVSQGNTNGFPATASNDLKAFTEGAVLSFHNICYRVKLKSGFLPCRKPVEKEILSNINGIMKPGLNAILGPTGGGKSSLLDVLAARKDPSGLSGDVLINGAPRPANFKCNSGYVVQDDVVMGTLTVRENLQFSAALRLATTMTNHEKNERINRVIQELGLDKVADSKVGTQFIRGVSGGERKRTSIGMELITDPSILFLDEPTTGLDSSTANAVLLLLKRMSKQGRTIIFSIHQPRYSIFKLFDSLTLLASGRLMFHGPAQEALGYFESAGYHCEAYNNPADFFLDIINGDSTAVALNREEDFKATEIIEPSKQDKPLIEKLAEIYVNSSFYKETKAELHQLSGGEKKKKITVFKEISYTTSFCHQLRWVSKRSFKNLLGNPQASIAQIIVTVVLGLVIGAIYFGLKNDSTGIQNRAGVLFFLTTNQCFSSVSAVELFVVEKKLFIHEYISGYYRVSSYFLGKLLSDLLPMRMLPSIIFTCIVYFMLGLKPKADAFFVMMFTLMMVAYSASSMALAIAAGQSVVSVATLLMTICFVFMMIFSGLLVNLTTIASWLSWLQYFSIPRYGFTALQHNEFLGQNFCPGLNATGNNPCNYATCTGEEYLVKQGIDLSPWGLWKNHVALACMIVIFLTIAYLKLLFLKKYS
row,Compound,outcome
1,CC(=O)N1CCN(c2c(C)c(C)nc3cc(-c4ccc(Cl)cc4)nn23)CC1,inactive
2,O=S(=O)(c1ccccc1)N1CCN(c2cc(-c3ccccc3)nc3cc(-c4cccc(Cl)c4)nn23)CC1,inactive
3,Cc1nc2cc(-c3cccs3)nn2c(N2CCN(C(=O)c3ccco3)CC2)c1C,inactive
